Source: PubChem BioAssay (NCI)
Compounds without any hit were thinned out: in the full panel of roughly 79,000, 15% have a hit. Unmarked numbers belong to inactive results. Activity calls are given as the source filed them. Rule as the data show it: active = growth inhibition above about 70%; inactive = the rest.

Test: NCI Yeast Anticancer Drug Screen. Data for the bub3 strain (AID 167)
Settings: S. cerevisiae bub3 mutant strain, hits give high values
Procedure: Growth inhibition of yeast strains with defined genetic alterations is measured as a screen for potential anti-cancer activity. Selected strains with alterations in DNA damage repair or cell cycle control were exposed to compounds and growth inhibition was measured relative to vehicle treated controls. The strain used in this assay is bub3

[1] = at 5.0 µM (retest, dose inferred, filed as 0.5)
[2] = at 50.0 µM (retest, dose inferred, filed as 5.0)

Compound	growth inhibition [1]	growth inhibition [2]	growth inhibition (at 50.0 µM)
[N-]=[N+]=Nc1ccc(SSCCC(=O)ON2C(=O)CCC2=O)cc1	2%	97% (active)	98.7% (active)
CCCCN(CCCC)Cc1ccc(NC(C(=O)c2ccccc2)c2ccccc2)cc1 (configuration not stated)	0%	52%	90.5% (active)
COc1ccc2c(c1OC)C(C(Cl)(Cl)Cl)N1CCc3cc4c(cc3C1=C2)OCO4 (configuration not stated)	20%	86% (active)	80.8% (active)
O=[N+]([O-])c1cc(CN(CCO)CCO)c(O)c2ncccc12	95% (active)	99% (active)	95.7% (active)
CNC(=O)N1N[C@H](c2ccccc2)[C@@H]1c1ccccc1	29%	72% (active)	46.9%
CCN(CC)CC(O)CNc1ccc(C)c2sc3ccccc3c(=O)c12 (configuration not stated)	10%	99% (active)	99.5% (active)
COc1ccc(/C=C/c2c[n+]([O-])ccc2[N+](=O)[O-])cc1	9%	97% (active)	9.35%
Cc1ccc2c(c1)[n+]([O-])c(N)c(C#N)[n+]2[O-]	-31%	97% (active)	29.4%
Cc1ccc(S(=O)(=O)Nc2ccc3c(c2)Cc2cc([N+](=O)[O-])ccc2-3)cc1	57%	63%	59.2%
CN(Cc1cnc2nc(N)nc(N)c2n1)c1ccc(C(=O)NC(CCC(=O)O)C(=O)O)cc1 (configuration not stated)	1%	-6%	-9.7%
CCCCCC(=O)/C=C/c1ccc(C)cc1	-59%	-57%	61.8%
CCOC(=O)c1[nH]n(-c2ccccc2)c(=O)c1/C=N/C(=S)Nc1ccccc1OC	0%	-9%	10.1%
Cc1cc(SC#N)cc(C)c1O	-4%	63%	78.9% (active)
O=C(c1cccc(Cl)c1)c1ccc2ccccc2c1C(=O)O	-6%	1%	-1.5%
